# Measured values as given in PubChem BioAssay AID1578 (Sanford-Burnham Center for Chemical Genomics, 2009).
# Screen size: about 290,000 compounds; about 3,000 (1%) were called active. Only a selection was taken, and actives are over-represented in it overall. Values without a mark were called inactive. Rule as the data show it: active = inhibition mostly above about 36% (no sharp cut-off); inactive = mostly below about 34%.
# Test: NOD1 signaling inhibitors, primary screen, cell-based, luminescence, uHTS (AID 1578);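 also: HEK-293T reporter cells stimulated with the NOD1 agonist gamma-tri-DAP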
# Conditions: NOD1-driven NF-kB luciferase reporter cells, at 4 µM, hits give high values
row,Compound,inhibition
1,COCCNC(=S)Nc1ccccc1Cc1ccccc1,45.2% (active)
2,Cc1nc2c(ccc3nc(NC(=O)C4CC4)sc32)s1,69% (active)
3,Cc1ccc(C)c(C(=O)CN2Cc3ccccc3C2=O)c1,-5.3%
4,O=S(=O)(Nc1cccc(-c2cn3cccnc3n2)c1)c1ccc(F)cc1,-1.4%
5,Cc1ccc(C(=O)Nc2nc(-c3ccccc3)c(-c3ccccc3)o2)cc1,35.6%
6,Cc1ccc(S(=O)(=O)N(C)c2cc(S(=O)(=O)N3CCOCC3)c(C)cc2C)cc1,-26.1%
7,Cc1nc(-c2cccc(NC(=O)c3ccco3)c2)cs1,-30.5%
8,CCC1=Nc2cc(C(=O)NCC3CCCO3)ccc2Sc2ccc(Br)cc21 (configuration not stated),51.7% (active)
9,N#C/C(=C/c1ccc(Sc2nc3ccccc3[nH]2)o1)c1cccc(Br)c1,3.1%
10,O=S(=O)(c1cccc(-n2cnnn2)c1)N1CCOCC1,-8.4%
11,CCc1ccc(N(CC(=O)N2CCN(Cc3ccccc3)CC2)S(C)(=O)=O)cc1,-32.3%
12,COc1cc(OC)cc(C(=O)OC/C(O)=C(\C#N)c2nc3ccccc3[nH]2)c1,-0.4%
13,CC(C)CCN1CCN(Cc2cccc3nonc23)CC1CCO (configuration not stated),-23.9%
14,COc1cc(C(=O)NCCNC(=O)c2cc(OC)c(C)c(OC)c2)cc(OC)c1C,-45.1%
15,CCN1C(=O)/C(=C/N(C)c2ccccc2)OC1=S,-15.3%
16,CSc1ccc(OC2CCCCC2NS(=O)(=O)c2ccccc2)cc1 (configuration not stated),-17%
17,O=C(NC(CC(=O)N1CCN(c2ccc([N+](=O)[O-])cc2)CC1)c1ccccc1)c1ccccc1Cl (configuration not stated),-5.6%
18,O=C(CCCN1C(=O)/C(=C/c2cccs2)SC1=S)Nc1ccccn1,63.6% (active)
19,CC1(C)CC(=O)c2sc(NS(=O)(=O)c3ccccc3)nc2C1,-13.7%
20,CN(C)CCCn1c(N)c(C#N)c2nc3ccccc3nc21,5.6%
21,Cc1c(O)nc(SCC(=O)Nc2nccs2)n(-c2ccccc2F)c1=O,-42.1%

row,Compound,inhibition
1,N#C/C(=C\C=C\c1ccccc1)C(=O)NCc1ccco1,19.2%
2,COc1ccc(CNC(=O)CN(Cc2ccc(F)cc2)C(=O)c2csnn2)cc1,-24.5%
3,CC(=O)NCc1ccc(-c2csc(N)n2)s1,1.1%
4,NC(=O)CN1C(=O)C(O)(CC(=O)/C=C\C=C\c2ccccc2)c2ccccc21 (configuration not stated),17.8%
5,CCCCC(CCCC)=N/N=C/c1c(O)n(CC)c2cc(C3=NNC(=O)CC3)ccc12,-49.6%
6,CCCSc1nnc(NC(=O)c2nc(SC)ncc2Cl)s1,-10.4%
7,O=C(NCC(=O)N(c1ccc(Cl)cc1)C(C(=O)NC1CCCC1)c1cccnc1)c1ccco1 (configuration not stated),6%
8,O=C(CSCc1ccc(Cl)cc1)Nc1ccc(O)cc1C(=O)O,-25.7%
9,O=C(NCc1ccncc1)C(=O)Nc1nc(C23CC4CC(CC(C4)C2)C3)cs1,-11.3%
10,Cc1ccc(C(=O)NC2CC3CCCC(C2)N3Cc2ccccc2)cc1 (configuration not stated),59% (active)
11,CC(C)c1ccc(NC(=O)COC(=O)CCC(=O)c2cccs2)cc1,5.4%
12,COc1ccc2oc(C(=O)NCc3cc(OC)c(OC)cc3OC)c(C)c2c1,17.1%
13,CCOc1ccc(NS(=O)(=O)c2ccc(C(=O)N(CC)CC(=O)NCc3cccs3)cc2)cc1,-1.7%
14,CCN(C(=O)COC(=O)/C=C/c1cccc(Br)c1)C1CCS(=O)(=O)C1 (configuration not stated),-18.9%
15,Cc1nccn1CC(O)COc1ccc([N+](=O)[O-])cc1 (configuration not stated),-5.8%
16,COc1ccc(NC(=S)NC(NC(=O)CCl)C(Cl)(Cl)Cl)c([N+](=O)[O-])c1 (configuration not stated),76.4% (active)
17,c1ccc(-c2nc3ccccc3[nH]2)cc1,-1.5%
18,CC(=O)Nc1ccccc1C(F)(F)F,5.2%
19,Nc1cc(-c2ccc(Br)cc2)nc2cc(-c3ccccc3)nn12,-10.5%
20,O=C(N/N=C/c1ccccn1)c1cccc([N+](=O)[O-])c1,20%
21,CCN1CCS/C1=C\C=C\C1=[N+](CC)CCS1,53.8% (active)

row,Compound,inhibition
1,O=C1CC(c2nc3ccccc3[nH]2)CN1Cc1ccccc1 (configuration not stated),-15%
2,Cc1ccc(NC(=O)c2ccc(OC(=O)C(C)Oc3ccc(Cl)cc3C)cc2)cc1 (configuration not stated),-12.4%
3,CCCNC(=O)c1ccc(-c2nc3ccccc3s2)s1,-50.1%
4,C=CC[n+]1c(-c2ccc(C)cc2)csc1Nc1c(C)n(C)n(-c2ccccc2)c1=O,8.4%
5,Cc1nc(Cl)c(C(=O)NCc2ccccc2)c(C)c1Cl,-37.4%
6,Cc1ccnc(NC(=O)/C=C/c2ccccc2[N+](=O)[O-])c1,-40.4%
7,Cc1ccc(NC(=O)C2C3C=CC4(O3)C2C(=O)N(CCCN2CCOCC2)C4C(=O)NC2CCCCC2)cc1Cl (configuration not stated),-35.1%
8,COc1ccc(OC)c(/C=C/C(=O)N2C(=O)c3cccc(N)c3C2=O)c1,88.6% (active)
9,C/C(=N/NC(=O)c1ccncc1)c1ccc(NC(=O)c2ccccc2)cc1,-8.8%
10,O=C(O)C1Nc2c(cccc2C(F)(F)F)C2C=CCC12 (configuration not stated),-8.8%
11,N#CC(C(=O)c1ccccc1Cl)=C1SCCCS1,-2.6%
12,COc1cccc(NC(=O)CSc2ccc3nnc(-c4ccncc4)n3n2)c1,10.7%
13,O=C(N/N=C/c1ccc(OC(F)F)cc1)c1ccc(CSc2nc3ccccc3[nH]2)cc1,-27.9%
14,COCCCn1c(SCc2ccc(OC)cc2)nc2cc(OC)c(OC)cc2c1=N,-11.5%
15,Cc1nc2ccccc2cc1C(=O)Nc1ccccc1Cl,-21.8%
16,Cc1ccc2c(C)nc(Nc3nc(CSc4nc5ccccc5[nH]4)cc(=O)[nH]3)nc2c1,90.5% (active)
17,C=CCN(C(=O)CSc1nc2[nH]ncc2c(=O)n1-c1ccccc1OC)c1ccccc1,-29%
18,COc1ccc(N(Cc2ccccc2)N=O)cc1,-31.8%
19,COC(=O)c1ccc(CSc2cc(C)c3ccccc3n2)o1,-55.1%
20,Cc1cccc(CS(=O)(=O)c2ncc(Cl)c(C(=O)NCc3ccc4c(c3)OCO4)n2)c1,70.3% (active)
